# Data published in PubChem BioAssay (NCATS).
# Inconclusive results are not listed. A call without a number means that no potency is given here. Values without a mark were called inactive. Activity calls are given as the source filed them. The call rests on the fitted dose curve; in most records, active means well fitted inhibition curve with a large enough effect; inconclusive means small, poorly fitted or top-dose-only effect; inactive means flat fitted curve, though single readings scatter.
# Tests used:
# [1] = tested on: JCK; assay: qHTS profiling for inhibitors of Plasmodium falciparum proliferation (AID 504749); further: potency means the concentration at half of the fitted maximal effect; details: P. falciparum in erythrocytes, SYBR Green DNA, 72 h; series mostly up to 28.7 µM
# Summary of the method: (§1)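 Fluorescence of SYBR Green-bound parasite DNA, read at 485/535 nm, served as the growth measure. Infected erythrocytes were cultured with compound 72 h; artemisinin (0.29 uM) and DMSO wells defined the normalization range.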
# [2] = tested on: N140; assay: as above; details: P. falciparum in erythrocytes, SYBR Green DNA, 72 h; series mostly up to 28.7 µM
# Summary of the method: as §1
# [3] = tested on: P93_24; assay: as above; details: P. falciparum in erythrocytes, SYBR Green DNA, 72 h; series mostly up to 28.7 µM
# Summary of the method: as §1
# [4] = tested on: PC15; assay: as above; details: P. falciparum in erythrocytes, SYBR Green DNA, 72 h; series mostly up to 28.7 µM
# Summary of the method: as §1
# [5] = tested on: PC49; assay: as above; details: P. falciparum in erythrocytes, SYBR Green DNA, 72 h; series mostly up to 28.7 µM
# Summary of the method: as §1
# [6] = tested on: TAB113; assay: as above; details: P. falciparum in erythrocytes, SYBR Green DNA, 72 h; series mostly up to 28.7 µM
# Summary of the method: as §1
# [7] = tested on: W2; assay: as above; details: P. falciparum in erythrocytes, SYBR Green DNA, 72 h; series mostly up to 28.7 µM
# Summary of the method: as §1
# [8] = tested on: KB-3-1; assay: Cytotoxic Profiling of Annotated Libraries Using Quantitative High-Throughput Screening (AID 1296008); details: Five cell lines viability, CellTiter-Glo ATP luminescence, 48-72 h; max response: stronger effect = lower value; further: potency means the concentration at half of the fitted maximal effect
# Summary of the method: (§2)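 Compounds were pin-transferred onto cells and incubated 48 or 72 hr at 37 degree Celsius, 95% humidity. CellTiter-Glo was added, plates sat 10 min at room temperature, then ATP-coupled luminescence was imaged as the viability read-out.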
# [9] = tested on: P94_40; assay: qHTS profiling for inhibitors of Plasmodium falciparum proliferation (AID 504749); further: potency means the concentration at half of the fitted maximal effect; details: P. falciparum in erythrocytes, SYBR Green DNA, 72 h; series mostly up to 28.7 µM
# Summary of the method: as §1
# [10] = tested on: PAD; assay: as above; details: P. falciparum in erythrocytes, SYBR Green DNA, 72 h; series mostly up to 28.7 µM
# Summary of the method: as §1
# [11] = tested on: SC27B; assay: as above; details: P. falciparum in erythrocytes, SYBR Green DNA, 72 h; series mostly up to 28.7 µM
# Summary of the method: as §1
# [12] = tested on: TAB109; assay: as above; details: P. falciparum in erythrocytes, SYBR Green DNA, 72 h; series mostly up to 28.7 µM
# Summary of the method: as §1
# [13] = tested on: TAB165; assay: as above; details: P. falciparum in erythrocytes, SYBR Green DNA, 72 h; series mostly up to 28.7 µM
# Summary of the method: as §1
# [14] = tested on: HACAT; assay: qHTS assay to identify novel small-molecules to repurpose for Merkel cell carcinoma treatment (AID 1296009); details: MCC and control cell lines, CellTiter-Glo viability, 72 h; at 44.8 µM (top of the series) unless noted
# Summary of the method: (§3)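 Luminescence from CellTiter-Glo, read 10 min after addition at room temperature, reported viability following a 72 hr, 37 degree celsius treatment with NPC or MIPE compounds in titration; values normalized to plate controls.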
# [15] = tested on: PC26; assay: qHTS profiling for inhibitors of Plasmodium falciparum proliferation (AID 504749); further: potency means the concentration at half of the fitted maximal effect; details: P. falciparum in erythrocytes, SYBR Green DNA, 72 h; series mostly up to 28.7 µM
# Summary of the method: as §1
# [16] = tested on: NIH3T3; assay: Cytotoxic Profiling of Annotated Libraries Using Quantitative High-Throughput Screening (AID 1296008); details: Five cell lines viability, CellTiter-Glo ATP luminescence, 48-72 h; max response: stronger effect = lower value; further: potency means the concentration at half of the fitted maximal effect
# Summary of the method: as §2
# [17] = tested on: HEK293T; assay: qHTS assay to identify novel small-molecules to repurpose for Merkel cell carcinoma treatment (AID 1296009); details: MCC and control cell lines, CellTiter-Glo viability, 72 h; at 44.8 µM (top of the series) unless noted
# Summary of the method: as §3
# [18] = tested on: HaCat; assay: Cytotoxic Profiling of Annotated Libraries Using Quantitative High-Throughput Screening (AID 1296008); details: Five cell lines viability, CellTiter-Glo ATP luminescence, 48-72 h; max response: stronger effect = lower value; further: potency means the concentration at half of the fitted maximal effect
# Summary of the method: as §2
# Further: nearly all actives have a fitted effect of over 60% in size.
compound,measurement,setting,value
Cc1cccc(C)c1NC(=O)CN1CCN(CCCC(c2ccc(F)cc2)c2ccc(F)cc2)CC1,Potency,[1],inactive
same,Potency,[2],3.16 µM (active)
same,Potency,[3],3.98 µM (active)
same,Potency,[4],inactive
same,Potency,[5],inactive
same,Potency,[6],inactive
same,Potency,[7],4.55 µM (active)
same,max response,[8],-1.23%
CC1(C)CCC(NC(=O)[C@@H](N)CCC(=O)O)CC1,Potency,[1],inactive
same,Potency,[2],inactive
same,Potency,[3],inactive
same,Potency,[9],inactive
same,Potency,[10],inactive
same,Potency,[4],inactive
same,Potency,[5],inactive
same,Potency,[11],inactive
same,Potency,[12],inactive
same,Potency,[6],inactive
same,Potency,[13],inactive
same,Potency,[7],inactive
same,max response,[8],5%
CO/N=C1\CN(c2nc3c(cc2F)c(=O)c(C(=O)O)cn3C2CC2)CC1CN (configuration not stated),Potency,[3],8.91 µM (active)
same,Potency,[5],inactive
same,Potency,[12],5.01 µM (active)
same,Potency,[7],5.36 µM (active)
same,outcome,[14],inactive
CCCCN1CCCC1C(=O)Nc1c(C)cc(C)cc1C (configuration not stated),Potency,[1],inactive
same,Potency,[2],inactive
same,Potency,[3],inactive
same,Potency,[9],inactive
same,Potency,[10],inactive
same,Potency,[4],inactive
same,Potency,[15],inactive
same,Potency,[5],inactive
same,Potency,[11],inactive
same,Potency,[12],inactive
same,Potency,[6],inactive
same,Potency,[13],inactive
same,max response,[16],-4.8%
CCCCC1=NC2(CCCC2)C(=O)N1Cc1ccc(-c2ccccc2-c2nn[nH]n2)cc1,Potency,[1],inactive
same,Potency,[2],inactive
same,Potency,[3],inactive
same,Potency,[9],inactive
same,Potency,[10],inactive
same,Potency,[4],inactive
same,Potency,[5],inactive
same,Potency,[12],inactive
same,Potency,[6],inactive
same,outcome,[14],inactive
same,outcome,[17],inactive
O=C(O)c1cc2cc(Cc3cccnc3)ccc2o1,Potency,[1],inactive
same,Potency,[2],inactive
same,Potency,[3],inactive
same,Potency,[9],inactive
same,Potency,[10],inactive
same,Potency,[4],inactive
same,Potency,[15],inactive
same,Potency,[5],inactive
same,Potency,[11],inactive
same,Potency,[12],inactive
same,Potency,[6],inactive
same,Potency,[13],inactive
same,Potency,[7],inactive
same,max response,[8],4.6%
O=C1CCC(c2ccc(-n3ccnc3)cc2)=NN1,Potency,[1],inactive
same,Potency,[2],inactive
same,Potency,[3],inactive
same,Potency,[9],inactive
same,Potency,[10],inactive
same,Potency,[4],inactive
same,Potency,[15],inactive
same,Potency,[5],inactive
same,Potency,[11],inactive
same,Potency,[12],inactive
same,Potency,[6],inactive
same,Potency,[13],inactive
same,Potency,[7],inactive
same,max response,[8],11.9%
CCCC1O[C@@H]2C[C@H]3[C@@H]4CCC5=CC(=O)C=C[C@]5(C)[C@H]4[C@@H](O)C[C@]3(C)[C@]2(C(=O)CO)O1 (some centres not stated),max response,[8],0.499%
CCCSS/C(CCO)=C(\C)N(C=O)Cc1cnc(C)nc1N,max response,[8],33.8%
CC1=C(C(=O)OC(C)C)C(c2cccc([N+](=O)[O-])c2)C(C(=O)OC2CN(C(c3ccccc3)c3ccccc3)C2)=C(N)N1 (configuration not stated),Potency,[2],7.94 µM (active)
same,Potency,[3],6.31 µM (active)
same,Potency,[9],8.91 µM (active)
same,Potency,[10],10 µM (active)
same,Potency,[4],4.47 µM (active)
same,Potency,[15],7.57 µM (active)
same,Potency,[11],10 µM (active)
same,Potency,[12],6.31 µM (active)
same,Potency,[6],7.08 µM (active)
same,Potency,[13],5.01 µM (active)
same,Potency,[7],5.36 µM (active)
same,Potency,[8],18.4 µM (active)
Nc1ccc(C(=O)O)cc1,Potency,[1],inactive
same,Potency,[2],inactive
same,Potency,[3],inactive
same,Potency,[9],inactive
same,Potency,[10],inactive
same,Potency,[4],inactive
same,Potency,[15],inactive
same,Potency,[5],inactive
same,Potency,[11],inactive
same,Potency,[12],inactive
same,Potency,[6],inactive
same,Potency,[13],inactive
same,Potency,[7],inactive
same,outcome,[14],inactive
same,outcome,[17],inactive
Nc1cc(Cl)c(NC2=NCCN2)c(Cl)c1,Potency,[1],inactive
same,Potency,[2],inactive
same,Potency,[3],inactive
same,Potency,[9],inactive
same,Potency,[10],inactive
same,Potency,[4],inactive
same,Potency,[15],inactive
same,Potency,[5],inactive
same,Potency,[11],inactive
same,Potency,[12],inactive
same,Potency,[6],inactive
same,Potency,[13],inactive
same,Potency,[7],inactive
same,max response,[8],-1.36%
C[C@]12C=CC(=O)C=C1CC[C@@H]1[C@@H]2[C@@H](O)C[C@@]2(C)[C@H]1CC[C@]2(O)C(=O)CO,outcome,[16],inactive
N[C@@H](CCC(=O)N[C@@H](CS)C(=O)NCC(=O)O)C(=O)O,outcome,[14],inactive [at 17.4 µM]
NCCc1ccn[nH]1,Potency,[1],inactive
same,Potency,[2],inactive
same,Potency,[3],inactive
same,Potency,[9],inactive
same,Potency,[10],inactive
same,Potency,[4],inactive
same,Potency,[15],inactive
same,Potency,[5],inactive
same,Potency,[11],inactive
same,Potency,[12],inactive
same,Potency,[6],inactive
same,Potency,[13],inactive
same,Potency,[7],inactive
same,outcome,[14],inactive
CCCCOc1cc(C(=O)NCCN(CC)CC)c2ccccc2n1,Potency,[1],inactive
same,Potency,[2],inactive
same,Potency,[3],inactive
same,Potency,[9],inactive
same,Potency,[10],inactive
same,Potency,[4],inactive
same,Potency,[15],inactive
same,Potency,[5],inactive
same,Potency,[11],inactive
same,Potency,[12],inactive
same,Potency,[6],inactive
same,Potency,[13],inactive
same,max response,[18],2.41%
C[C@@H]1CN(CCCn2c3ccccc3c3ccccc32)C[C@H](C)N1,Potency,[1],inactive
same,Potency,[2],12.6 µM (active)
same,Potency,[3],5.01 µM (active)
same,Potency,[9],8.91 µM (active)
same,Potency,[10],1.78 µM (active)
same,Potency,[12],11.2 µM (active)
same,Potency,[13],7.08 µM (active)
same,Potency,[7],2.39 µM (active)
same,max response,[8],0.54%
COc1cc2c(cc1OC)C(=O)C(CC1CCN(Cc3ccccc3)CC1)C2 (configuration not stated),Potency,[1],inactive
same,Potency,[2],inactive
same,Potency,[3],inactive
same,Potency,[9],inactive
same,Potency,[10],inactive
same,Potency,[4],inactive
same,Potency,[15],inactive
same,Potency,[5],inactive
same,Potency,[11],inactive
same,Potency,[12],inactive
same,Potency,[6],inactive
same,max response,[8],1.75%
same,max response,[16],-17.7%
CC(=O)Oc1ccc(C(=C2CCCCC2)c2ccc(OC(C)=O)cc2)cc1,Potency,[1],inactive
same,Potency,[2],inactive
same,Potency,[3],inactive
same,Potency,[9],inactive
same,Potency,[10],inactive
same,Potency,[4],inactive
same,Potency,[15],inactive
same,Potency,[5],inactive
same,Potency,[11],inactive
same,Potency,[12],inactive
same,Potency,[6],inactive
same,Potency,[13],inactive
same,Potency,[7],inactive
same,outcome,[14],inactive
CC(=O)O[C@H]1C[C@@H]2CC[C@@H]3[C@H](CC[C@@]4(C)[C@H]3C[C@H]([N+]3(C)CCCCC3)[C@@H]4OC(C)=O)[C@@]2(C)C[C@@H]1[N+]1(C)CCCCC1,max response,[8],1.63%
O=C(Nc1ccc(Cl)c(Cl)c1)C1CC1,Potency,[1],inactive
same,Potency,[2],inactive
same,Potency,[3],inactive
same,Potency,[9],inactive
same,Potency,[10],inactive
same,Potency,[4],inactive
same,Potency,[15],inactive
same,Potency,[5],inactive
same,Potency,[11],inactive
same,Potency,[12],inactive
same,Potency,[6],inactive
same,Potency,[13],inactive
same,Potency,[7],inactive
same,max response,[8],-14.1%
same,max response,[16],-1.64%
